Our source for the activity, negative = inhibition and AC50 values is PubChem BioAssay AID1851 (National Center for Advancing Translational Sciences (NCATS), 2009).

In all, about 16,000 compounds went through this assay and about 5,100 (32%) were called active. Another 25% or so got no clear call; they are omitted. The call rests on the fitted dose curve; in most records, active means well fitted curve in the direction sought with a large enough effect; inconclusive means small, poorly fitted or top-dose-only effect, or effect the other way; inactive means no such curve, though single readings can be large or run the other way. This is one part of the list.
On the % scale 0 is the no-effect control and ±100 the full control effect.

Cytochrome P450 3A4 (Homo sapiens), sequence (P08684 whole entry, looked up): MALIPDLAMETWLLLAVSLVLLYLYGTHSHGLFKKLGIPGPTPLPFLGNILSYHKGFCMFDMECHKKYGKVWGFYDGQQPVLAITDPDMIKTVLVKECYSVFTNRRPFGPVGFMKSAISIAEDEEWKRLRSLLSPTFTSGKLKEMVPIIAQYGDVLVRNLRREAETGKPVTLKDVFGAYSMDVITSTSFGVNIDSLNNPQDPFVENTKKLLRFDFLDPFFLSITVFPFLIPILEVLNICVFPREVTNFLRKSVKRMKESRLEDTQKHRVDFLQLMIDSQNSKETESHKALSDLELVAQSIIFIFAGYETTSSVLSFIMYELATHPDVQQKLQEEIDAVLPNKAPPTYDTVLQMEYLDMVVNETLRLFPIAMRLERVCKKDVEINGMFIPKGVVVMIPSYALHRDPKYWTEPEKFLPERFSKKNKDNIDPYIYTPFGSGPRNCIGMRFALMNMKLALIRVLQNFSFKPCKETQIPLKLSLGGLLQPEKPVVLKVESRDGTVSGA

The assay has as its target Cytochrome P450 3A4 (Homo sapiens) (UniProt P08684). The experiment in a line: Cytochrome panel assay with activity outcomes. The settings on record: recombinant CYP, pro-luciferin dealkylation, luminescence, p450-cyp3a4; series mostly up to 57.1 µM.
As to `NC1=N[C@H](c2ccc(Cl)cc2)N(c2ccc(S(=O)(=O)Nc3ncccn3)cc2)C(N)=N1`, the activity, negative = inhibition was 6.25% [at 11.4 µM] (inactive).

As for `CC1(C)[C@@H]2CC[C@]1(C)[C@@H](OC(=O)CSC#N)C2`, the activity, negative = inhibition was -20.6% [at 11.4 µM] (inactive).

Regarding `CC(SCc1cn2cc(Cl)ccc2n1)C(=O)O` (centres undefined), the AC50 (as a rule, the concentration at which the activity in the assay is half-maximal) is “inactive”.

For `c1ccc(-n2ncc3c2ncn2cnnc32)cc1`, the AC50 result was “inactive”.

As to `CC(C)(C)NC(=O)CSc1nnc(Cc2ccc3c(c2)OCO3)n1C1CCCCC1`, the AC50 was 0.447 µM (active).

As for `Cc1nn2c([nH]c(=O)c3ccccc32)c1C=O`, the AC50 entry was “inactive”.

Consider `CC(=O)OC[C@@H]1O[C@@H](O/N=C2/C[C@@H](O)[C@@H](O)[C@@H]3[C@H]4C(=O)N(c5ccc(F)cc5F)C(=O)[C@@H]4CC[C@H]23)[C@H](OC(C)=O)[C@H](OC(C)=O)[C@@H]1OC(C)=O`, for which the activity, negative = inhibition was -23.8% [at 11.4 µM] (inactive).

Turning to `COC(=O)c1cc(C#N)c(Oc2ccc(OC)cc2)nc1C`, the AC50 was 14.1 µM (active).

With `Cc1ncc(CSC(=N)N)n1Cc1ccccc1`, the activity, negative = inhibition is 6.78% [at 11.4 µM] (inactive).

Take `Nc1nnc(SCCOc2cccc(Br)c2)s1`: the AC50 is 12.6 µM (active).

On to `CCc1nnc(NC(=O)CSc2nc(C3CCCCC3)nc3ccccc23)s1`, for which the AC50 is 2.51 µM (active).

Consider `CC[C@]1(O)C[C@@H]2CN(CCc3c([nH]c4ccccc34)[C@](C(=O)OC)(c3cc4c(cc3OC)N(C)[C@H]3[C@](O)(C(=O)OC)[C@@H](C(=O)OC)[C@@]5(CC)C=CCN6CC[C@@]43[C@@H]65)C2)C1`, for which the AC50 is 15.8 µM (active).

Turning to `O=c1[nH][nH]cc1C=Nc1ccccc1O`, the activity, negative = inhibition is -5.56% [at 11.4 µM] (inactive).

Turning to `Cc1cc(C)n(-c2nc3ccccc3c(=O)n2OCc2ccc(Cl)cc2)n1`, the AC50 is 14.1 µM (active).

In the case of `CC(C)c1cccc2nc3c(c([Si](C)(C)C(C)(C)C)c12)Cn1c-3cccc1=O`, the half-maximal activity concentration (AC50) is 12.6 µM (active).

Consider `CCOC(=O)Cc1cc(=O)n2[nH]c(C)c(-c3ccccc3)c2n1`, for which the AC50 result is “inactive”.

`C[C@H](CCC(=O)NCC(=O)O)[C@H]1CC[C@H]2[C@H]3[C@@H](C[C@@H](O)[C@]12C)[C@]1(C)CC[C@H](O)C[C@@H]1C[C@@H]3O`: the AC50 entry was “inactive”.

Take `COc1ccc(/C(O)=C2/C(=O)C(=O)N(CCCC(=O)O)C2c2ccc(OC)cc2)cc1` (centres undefined): the AC50 entry was “inactive”.

As to `O=C1NC(c2cccc([N+](=O)[O-])c2)=CCN1c1ccccc1O`, the AC50 entry is “inactive”.

As to `CN(C)C(=O)c1ccc(-c2cc(Nc3ccccc3)ncn2)cc1`, the AC50 entry was “inactive”.

Take `O=c1cnc2cnc(OCc3ccccc3)nc2n1Cc1ccc(F)cc1`: the concentration at half-maximal activity (AC50) was 5.01 µM (active).

Consider `COc1cccc(Nc2ncc3nc(-c4ccc(F)cc4)c(=O)n(C)c3n2)c1`, for which the AC50 entry was “inactive”.

Consider `O=C1[C@@H]2[C@H]3[C@H](O)[C@H](O)C/C(=N/OCc4ccccc4)[C@@H]3CC[C@H]2C(=O)N1c1ccc(F)cc1F`, for which the activity, negative = inhibition was -19.6% [at 11.4 µM] (inactive).

With `COc1ccccc1-c1cc(-n2ccnc2)ncn1`, the AC50 was 0.316 µM (active).
